# B2AR arrestin = qHTS assay of beta-arrestin-biased ligands of beta2-adrenergic receptor. Beta-2 adrenergic receptor (Homo sapiens), P07550. beta-arrestin recruitment to beta2AR, cell-based reporter. Potency, µM (doses to about 46.1 µM), inactives show at the highest dose activation, hits mostly activators. 330,000 tested, 0.02% active. AID 492947, 2010;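 further: potency means the concentration at half of the fitted maximal effect; 0% = DMSO controls and full agonism = EC100 isoproterenol or metaproterenol; nearly all actives have a fitted effect of over 65% in size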
# Target sequence (P07550 whole entry, looked up): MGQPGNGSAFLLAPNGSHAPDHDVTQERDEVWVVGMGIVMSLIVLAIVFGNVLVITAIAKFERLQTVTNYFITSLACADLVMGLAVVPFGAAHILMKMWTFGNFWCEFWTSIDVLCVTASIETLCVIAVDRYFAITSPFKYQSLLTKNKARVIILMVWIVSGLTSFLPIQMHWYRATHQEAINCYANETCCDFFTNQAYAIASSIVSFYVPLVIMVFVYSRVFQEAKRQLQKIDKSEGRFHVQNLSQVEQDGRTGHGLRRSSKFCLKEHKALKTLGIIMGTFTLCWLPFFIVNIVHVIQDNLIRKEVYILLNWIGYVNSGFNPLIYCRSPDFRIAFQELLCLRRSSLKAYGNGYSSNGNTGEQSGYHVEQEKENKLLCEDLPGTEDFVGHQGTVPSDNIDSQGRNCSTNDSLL
# L3MBTL1 inh = qHTS Assay for the Inhibitors of L3MBTL1; Lethal(3)malignant brain tumor-like protein 1 (Homo sapiens), Q9Y468; AlphaScreen L3MBTL1–H3K9me1 peptide binding; Potency, µM (series often up to 57.1 µM), without a hit: at the top dose activity, negative = inhibition, hits mostly inhibitors; 230,000 tested, 0.66% active; AID 485360, 2010; further: potency means the concentration at half of the fitted maximal effect; nearly all actives have a fitted effect of over 60% in size
#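 Displacement of a biotinylated histone H3(1-15) peptide monomethylated at Lys9 (75 nM) from L3MBTL1 (50 nM) was measured by AlphaScreen after a 30 min room-temperature compound incubation; cefsulodin titration served as intraplate control.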
# Six1-Eya2 inh = qHTS Assay for Inhibitors of the Six1/Eya2 Interaction | Homeobox protein SIX1 (Homo sapiens) + Protein phosphatase EYA2 (Homo sapiens), … | AlphaScreen GST-Six1/His-Eya2 binding, biochemical; stronger effect = lower value | activity change, % (concentration not given with the values) | 360,000 tested, 0.56% active | AID 651725, 2012; in the data active means activity change below about -65%; inconclusive means mostly about -30% to -63%
#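 Homogeneous AlphaScreen proximity assay pairing GST-Six1 with His-tagged Eya2 (added as 5X mix: 250 nM and 500 nM) in 50 mM Tris pH 8.0, 300 mM NaCl, 1 mM TCEP. Glutathione donor and nickel acceptor beads; 1 h, 37 °C, dark.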
# Eya2 inh = qHTS Assay for Inhibitors of the Phosphatase Activity of Eya2; 330,000 tested, 0.006% active; Protein phosphatase EYA2 (Homo sapiens), O00167; Potency, µM (highest dose often 76.9 µM), without a hit: top-dose activity, negative = inhibition, usual class: inhibitors; AID 488837, 2010; recombinant Eya2, OMFP fluorescence dephosphorylation (OMFP is methylfluorescein phosphate); further: potency means the concentration at half of the fitted maximal effect
#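 Eya2 protein (added as 0.2 uM solution) was preincubated with compound for 10 min at ambient temperature in 50 mM HEPES pH 7.5, 50 mM NaCl, 5 uM MgCl2, 0.05% BSA, 1 mM DTT. OMFP (added at 50 uM) then reacted 10 min; fluorescence read at 485/525 nm.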
# CtBP-E1A inh = qHTS Assay for Inhibitors of the CtBP/E1A Interaction; 340,000 tested, 0.49% active; CtBP / adenovirus E1A interaction (AlphaScreen); activity change, % (no concentration beside the values); AID 651724, 2012; AlphaScreen GST-E1A/His-CtBP binding, 1536-well; stronger effect = lower value; in the data active means activity change below about -65%; inconclusive means mostly about -30% to -63%
#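 Steps: dispense buffer (Tris pH 8.0, NaCl 300 mM, TCEP 1 mM, BSA, Tween 20); add 5X protein mix (GST-E1A, His-CtBP, 125 nM each); pin 23 nL compound; 2 h at 37 °C, dark; add 5X beads (50 ug/mL); 1 h; read.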
# The depositor's hits bear a star; ? = inconclusive; · = no result given; [ ] = remark or other dose. Only some compounds are listed: those with a hit (about 0.9% of all), similar ones and a draw of the others. Unless noted, the call rests on the fitted dose curve; in most records, active means well fitted curve in the direction sought with a large enough effect; inconclusive means small, poorly fitted or top-dose-only effect, or another doubt; inactive means no such curve, though single readings can be large; an effect the other way counts as inactive or inconclusive. Unless noted, on the % scale 0 is the no-effect control and ±100 the full control effect.
SMILES,B2AR arrestin,L3MBTL1 inh,Six1-Eya2 inh,Eya2 inh,CtBP-E1A inh
CC1CCc2sc(NC(=O)c3ccc(N4C(=O)CCC4=O)cc3)c(C(N)=O)c2C1 (stereo unspecified),9%,·,-2,5%,2
O=C(CSc1ccccn1)Nc1ccc2c(c1)C(=O)c1ccccc1C2=O,0%,-3%,-14,2%,0
COc1cc2[nH]c(=S)nc(NCCCOC(C)C)c2cc1OC,0%,·,-86*,-10%,-93*
N=C1C(c2ccccc2)=C(O)CN1CCO,-1%,14%,-15,15%,0
COc1ccc(OC)c(NC2=NC3(CCCCC3)N=C(N)N2)c1,0%,·,-84*,-13%,-73*
CCc1c(C(=O)NCCc2ccc(N3CCCCC3)cc2)[nH]c2ccc(Cl)cc12,·,·,·,-9%,·
O=[N+]([O-])c1ccc(Oc2cccc3cccnc23)c([N+](=O)[O-])c1,-1%,-1%,?,0%,-79*
Cc1ccc(S(=O)(=O)Nc2ccc(Nc3nccn4c(-c5cccc(OC(F)(F)F)c5)cnc34)cc2)cc1,·,·,1,·,3
CCOC(=O)C1CCCN(CC(=O)Nc2cccc(C(C)=O)c2)C1 (stereo unspecified),0%,-1%,2,10%,-11
CC1=NN(c2nc3ccccc3[nH]2)C(=O)/C1=C/N(C)C,0%,·,?,1%,?
NS(=O)(=O)c1ccc(N/N=C/c2ccc(O)c(O)c2O)c([N+](=O)[O-])c1,0%,2.8µM*,?,-9%,?
CC(C)CNC(=O)C1(C)CCCN1Cc1ccccc1OC(F)F (stereo unspecified),·,·,0,·,2
O=Cc1ccc(O)c2ncccc12,6.3µM*,4µM*,-74*,3%,-67*
C=CCc1c(C)nc(C)nc1N/N=C/c1ccccc1O,0%,?,-81*,9%,-92*
COc1ccc(-c2c(N)cnc(C(=O)O)c2C)c(OCc2ccccc2)c1OC,·,·,-82*,·,-8
COc1cc(/C=N\NC(=O)c2sc(N)nc2C)cc(OC)c1OC,-1%,36%,-82*,-14%,-84*
CC1=NN(c2nc3ccccc3[nH]2)C(=O)C1Cc1ccccc1 (stereo unspecified),-1%,20µM*,-91*,11%,-81*
CCCC(=O)NC(c1ccccc1)c1ccc2cccnc2c1O (stereo unspecified),8%,?,-66*,11%,-91*
COc1cccc(/C=N/Nc2nn3cnnc3c3ccccc23)c1O,0%,-3%,-87*,12%,-91*
CCc1ccc2[nH]c3nc(N/N=C/c4ccc(O)cc4O)nnc3c2c1,-1%,-4%,?,-3%,-81*
COc1cc(OC)c(C(=O)OCC(=O)NCCC2=CCCCC2)cc1OC,1%,-13%,-3,8%,-22
O=C(O)CN=C(Nc1cc(Cl)cc(Cl)c1)NC(c1ccccc1)c1ccccc1,·,·,-1,·,2
CN(CCCNC(=O)c1ccc(/C=N/O)nc1)CCCN(C)Cc1ccccc1,0%,-10%,?,17%,?
O=C(CSc1nnc(-c2ccc(C(F)(F)F)cn2)o1)Nc1cccc(Cl)c1,0%,-11%,-71*,-4%,?
CCCCCC/C(C)=C1/SC(=S)NC1=O,0%,-10%,-19,-9%,-11
SMILES,B2AR arrestin,L3MBTL1 inh,Six1-Eya2 inh,Eya2 inh,CtBP-E1A inh
COc1ccc(/C=C/C(=O)NC(=S)Nc2ccc(S(=O)(=O)Nc3cc(C)on3)cc2)cc1,0%,·,-11,-4%,-25
O=C(c1cc(Br)c[nH]1)N1CCSCC1,0%,·,-4,0%,4
COCCc1ccc(OC2(C)CCN(Cc3cccc(OCOC)c3)C2)cc1 (stereo unspecified),·,·,-11,·,-12
Cc1cccc(C(=O)Oc2c(Br)cc(Br)cc2/C=N/NC(=O)c2ccncc2)c1,0%,·,-2,18%,2
Cc1ccc(NC(=O)CN(c2ccccc2)S(=O)(=O)N(C)C)cc1,0%,2%,-4,-4%,-1
Nc1nc2c(s1)COc1ccccc1-2,3%,-5%,-9,1%,·
COc1cccc(C(Nc2ccccc2)c2ccc3ccc(C)nc3c2O)c1 (stereo unspecified),·,·,-25,·,-5
CCOC(=O)C1=C(C)N=c2s/c(=C/c3cccc([N+](=O)[O-])c3O)c(=O)n2C1c1cc(OC)c(OC)c(OC)c1 (stereo unspecified),0%,·,-70*,-5%,-80*
Cc1cc(C)n(CCC(=O)N/N=C/c2ccc(O)cc2)n1,-1%,6%,-8,-7%,3
Cc1nonc1C(=O)N/N=C/c1ccc(O)cc1O,0%,6%,-90*,3%,·
O=C(N/N=C/c1ccc(O)cc1O)/C(=C/c1ccccc1)CCO,-1%,-8%,-89*,-6%,-92*
CCc1cc(C(=O)N/N=C/c2ccc(O)cc2O)c2ccccc2n1,1%,·,-93*,-3%,-97*
C/C(=N\NC(=S)NC1CCCCC1)c1ccc(Cl)c(Cl)c1,1%,·,-4,0%,-3
CC(=O)N1CCC(c2nc3ccccc3n2C(C)C(=O)NCc2ccccc2)CC1 (stereo unspecified),·,·,3,·,2
CN(C)c1ccc(/C=N/N2CCN(Cc3ccccc3Cl)CC2)cc1,0%,1%,-7,5%,-14
C=C1c2cccc(O)c2C(O)=C2C(=O)[C@]3(O)C(O)=C(C(N)=O)C(=O)[C@@H](N(C)C)[C@@H]3[C@@H](O)[C@H]12,-1%,0.89µM*,?,0%,?
O=C(N/N=C/c1c(O)ccc2ccccc12)C(=O)N1CCCC1,·,·,-87*,·,?
COc1ccccc1C(=O)NCC(=O)N/N=C/c1cc(Br)ccc1OC(=O)/C=C\c1ccco1,0%,-15%,-74*,1%,·
Cc1cccc(CNc2ncnc3ccc(-c4ccc5c(ccn5C)c4)cc23)c1,-1%,-12%,·,12%,·
O=C1c2cccc3c2N(CCC3)C(=O)C1(F)c1ccccc1 (stereo unspecified),·,·,7,·,-13
CCN(CC(=O)Nc1c(C(=O)OC)[nH]c2ccccc12)c1ccc2c(c1)OCO2,10%,25µM*,?,-15%,?
N#Cc1c(N)[nH]c2ccc(Sc3ccccc3)cc12,·,·,-6,·,0
CCC(C(=O)Nc1ccc(C(=O)Nc2ccccc2C(=O)O)cc1)c1ccccc1 (stereo unspecified),-1%,·,?,-4%,-81*
CC(=NNC(=S)N1CCCCC1)c1cccc(C)n1,·,·,-91*,·,0
